What all share (test): PBM binding z-score (relative to random genomic background probes); higher = stronger binding; sequences stand for … in GC…GCGATTGACAGCGTAGAATGAAGG
Test [1] relates to FXR:RXRa (NR concentration 270 nM, RXRa partner concentration 90 nM). Put shortly: (§1)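 The probes on custom Agilent 4×180K protein-binding microarrays were double-stranded, with 34-nt variable regions bearing direct-repeat seeds, single-nucleotide variants, half-site ablations and random human genomic background sequences. Incubation lasted 1 h with ligand-free nuclear receptor dimers in PBS pH 7.4, 2% milk, 0.02% Triton X-100, 1 mM DTT, 0.2 mg/mL BSA and 0.4 mg/ml salmon testes DNA. Antibodies against each partner (one per run) detected bound dimers, and fluorescence scans were regression-normalized. Binding z-scores take the random background probes as reference.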

In test [2] the test system is LXRa:RXRa (NR concentration 270 nM, RXRa partner concentration 90 nM). Put shortly: as §1
The subject of test [3] is LXRa homodimer (NR concentration 270 nM). Put shortly: as §1
For test [4], the system named is LXRb:RXRa (NR concentration 270 nM, RXRa partner concentration 90 nM). Put shortly:
as §1

In test [5] the test system is LXRb homodimer (NR concentration 270 nM). Put shortly:
as §1

The subject of test [6] is PPARa:RXRa (NR concentration 270 nM, RXRa partner concentration 90 nM). Put shortly:
as §1

For test [7], the system named is PPARg:RXRa (NR concentration 180 nM, RXRa partner concentration 90 nM). Put shortly: as §1
The subject of test [8] is PPARg:RXRa 270nM:90nM, anti-RXR (NR concentration 270 nM, RXRa partner concentration 90 nM). Put shortly:
as §1

Test [9] concerns PPARg:RXRa 30nM:10nM, anti-RXR (NR concentration 30 nM, RXRa partner concentration 10 nM). Put shortly:
as §1

Test [10] concerns PPARg:RXRa 90nM:30nM, anti-RXR (NR concentration 90 nM, RXRa partner concentration 30 nM). Put shortly:
as §1

The test system of test [11] is PPARg:RXRa DBDmut IVT, anti-RXR (DBD mutation: RXRa K156A/R161A, NR concentration 270 nM, RXRa partner concentration 90 nM). Put shortly:
as §1

Test [12] concerns PPARg:RXRa IVT, anti-PPARg (NR concentration 270 nM, RXRa partner concentration 90 nM). Put shortly:
as §1

The test system of test [13] is PPARg DBDmut:RXRa IVT, anti-PPARg (DBD mutation: PPARg1 K132A/R137A, NR concentration 270 nM, RXRa partner concentration 90 nM). Put shortly:
as §1

Test [14] has as its system PPARg DBDmut IVT, anti-PPARg (DBD mutation: PPARg1 K132A/R137A, NR concentration 270 nM). Put shortly:
as §1

Test [15] deals with PPARg homodimer (NR concentration 180 nM). Put shortly: as §1
In test [16] the test system is PXR:RXRa (NR concentration 270 nM, RXRa partner concentration 90 nM). Put shortly:
as §1

The subject of test [17] is PXR homodimer (NR concentration 270 nM). Put shortly:
as §1

The subject of test [18] is RARa:RXR (NR concentration 270 nM, RXRa partner concentration 90 nM). Put shortly: as §1
For test [19], the system named is RARa homodimer (NR concentration 270 nM). Put shortly:
as §1

The test system of test [20] is RARb:RXRa (NR concentration 270 nM, RXRa partner concentration 90 nM). Put shortly: as §1

Regarding CATAGTTGGTCAGGAGGTCACACACCGGATATGA, the PBM binding z-score was 3.73 in test [1]; 3.38 in test [2]; 1.98 in test [3]; 3.28 in test [4]; 0.669 in test [5]; 4.18 in [6]. For the same sequence, the PBM binding z-score amounted to 3.64 in test [7]; 3.65 in test [8]; 1.73 in test [9]; 3.1 in [10]; 1.15 in [11]; 3.71 in [12]. The PBM binding z-score in test [13] is 1.32; in [14] it was 0.996; in test [15] it was 3.84; in [16] it was 4.52; in [17], 1.13; in test [18], 5.4. Also, the PBM binding z-score is 1.99 in test [19] and 3.73 in test [20].
CCGAGTAGGTGATGGGGCATTCAGGCAACGGTGA: the PBM binding z-score in [1] was -0.0189; in [2] it was -0.218; in test [3], -0.529; in test [4], -0.326; in test [5], -1.01; in test [6], 1.72. For the same sequence, the PBM binding z-score in test [7] was found to be 3.51; in [8] it was 4.41; in [9], 2.46; in test [10] it was 4.61; in [11], 2.92; in test [12] it was 3. The PBM binding z-score was 0.0749 in test [13]; -1.06 in [14]; 0.758 in [15]; -0.262 in test [16]; -0.379 in test [17]; -0.226 in test [18]. The PBM binding z-score in test [19] was -0.778; in test [20], 0.297.
Regarding CGAACTAGGTCTAGGACAGTGAATCTCCGCACGC, the PBM binding z-score in [1] was -0.409; in test [2], -0.606; in test [3], -0.429; in test [4] it was -1.12; in test [5], -0.723; in [6], -0.176. Further, the PBM binding z-score in [7] was 0.461; in test [8], -0.367; in test [9], -0.539; in [10] it was -0.377; in test [11], 2.28; in [12], 1.58. Besides, the PBM binding z-score was -0.66 in [13]; -0.934 in test [14]; -0.583 in [15]; -0.626 in test [16]; -0.327 in test [17]; -0.766 in [18]. For the same sequence, the results for the PBM binding z-score in [19] and in test [20] were -0.883 and -0.221, respectively.
Take TGAATGAGGTTAAAGATCAGGGATCGTGGCGTCG: the PBM binding z-score in test [1] was 2.72; in test [2] it was 2.32; in test [3] it was -0.45; in test [4] it was 1.43; in [5], 0.3; in [6], 4.23. For the same sequence, the PBM binding z-score in [7] was 5.54; in test [8], 6.39; in test [9] it was 4.69; in [10], 6.83; in test [11], 2.1; in [12], 3.36. Moreover, the PBM binding z-score in test [13] is 0.927; in test [14] it was 0.328; in test [15], 2.57; in test [16] it was 1.75; in test [17], -0.845; in test [18], 3.09. Further, the PBM binding z-score in test [19] was -0.37; in [20] it was 1.85.

These data come from the supplement of paper PMC6555819.
